This note sets out measurements from PubChem BioAssay AID588856 (National Center for Advancing Translational Sciences (NCATS), 2011).

Each structure is given as a SMILES string. Among all 410,000 compounds or so, about 3,100 (0.76%) were called active. Where a call stands in place of a potency, no number is given. Calls come from the whole dose curve; as a rule, active = well fitted cell-killing curve with a large enough effect; inactive = no such curve, though single readings can be large or run the other way. Only a selection was taken, and actives are over-represented in it overall.
Potency is the fitted concentration of half-maximal effect.

This assay can be described thus: qHTS for Inhibitors of TGF-b: Cytotox Counterscreen. As to conditions: HepG2 CAGA-GFP viability, ATP luminescence, 18 h; series mostly up to 46.1 µM. Put shortly:
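HepG2 CAGA-GFP cells (1000/well, DMEM with 1% FBS) received compound, then TGF-beta at 500 pg/mL final, and were incubated 18 hours at 37 degrees C. Viability was read by CellTiter-Glo luminescence. Media-only wells were set as complete cell-killing and DMSO as no toxicity.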
Background: Quantitative high-throughput screening tests each substance at several concentrations.
With `Cc1cccc(N2CCN(C(=O)c3ccc4c(c3)CCN4S(=O)(=O)c3ccccc3)CC2)c1C`, the Potency result was “inactive”.

In the case of `OCCNc1ncnc2oc(-c3ccco3)c(-c3ccco3)c12`, the Potency result is “inactive”.

Regarding `Cc1ccc(CNC(=O)CCc2c(C)nn(-c3ccc(N4CCCC4)nn3)c2C)cc1`, the Potency entry was “inactive”.

As to `CCCN(CCC)CCNC(=O)Cn1cnc2sc(C)c(S(=O)(=O)N3CCC(C)CC3)c2c1=O`, the Potency entry is “inactive”.

As to `Cc1ccc(S(=O)(=O)N(C)C)cc1NC(=O)c1ccccc1Br`, the Potency entry was “inactive”.

With `COc1cccc(Cn2c(SCc3ccc(C(=O)N4CCC(C)CC4)cc3)nc3ccncc32)c1`, the Potency entry is “inactive”.

As to `CCCSC(=S)NC1CCS(=O)(=O)C1` (configuration not stated), the Potency is 11.2 µM (active).

For the compound `O=C(Nc1ccc(S(=O)(=O)N2CCC(c3nc4ccccc4s3)CC2)cc1)c1ccccc1F`, the Potency entry is “inactive”.

On to `CCc1nc2ccc(C(=O)N3CCN(c4cc(Cl)ccc4C)CC3)cc2nc1CC`, for which the Potency result is “inactive”.

Regarding `COc1cc(NC(=O)c2[nH]cnc2C(N)=O)cc(C(=O)Nc2cccc(C(F)(F)F)c2)c1`, the Potency is 7.08 µM (active).

As to `CCC(C)Nc1oc(-c2ccc(COc3ccc(Cl)cc3)o2)nc1C#N` (configuration not stated), the Potency result was “inactive”.

`COc1ccc(C)cc1NC(=O)CCS(=O)(=O)c1cccc2nonc12`: the Potency entry is “inactive”.

In the case of `O=C1CCC[C@@H]2C[C@@]3(C[C@@H]4CCN1[C@H]24)Nc1ccccc1NC3=NCc1ccccc1`, the Potency result was “inactive”.

Take `CCN(CC)c1ccc(/C=C/c2c(C)cnc3ccc(C)cc23)cc1`: the Potency result was “inactive”.

For `CCn1c(CC(=O)Nc2ccc(C)cc2)nnc1SCC(=O)Nc1nc(C)cs1`, the Potency entry is “inactive”.

On to `CCOC(=O)Nc1ccc2c(c1)N(C(=O)CCCl)c1ccccc1[S@]2=O`, for which the Potency was 12.6 µM (active).

Turning to `CCOCCCNC(=O)c1c(NC(=O)c2nc(SC)ncc2Cl)sc2c1CCCC2`, the Potency result is “inactive”.

With `COc1ccc(-c2nc(=N)sn2-c2ccccc2)cc1`, the Potency result is “inactive”.

With `CCCn1c(NCc2ccccc2F)nc2ccccc21`, the Potency entry is “inactive”.

For `Cc1ccc(-c2nn(CCC(=O)Nc3ccc(Cl)c(Cl)c3)c(=O)c3ccccc23)cc1`, the Potency entry was “inactive”.

For the compound `CCOc1ccc(OCC)c(NC(=O)CN(c2ccc(C)cc2)S(=O)(=O)c2c(C)n[nH]c2C)c1`, the Potency is 12.6 µM (active).

As to `Cc1cccc(CCNC(=O)c2ccc3c(c2)nc2n3CCC(C)C2)c1` (configuration not stated), the Potency result was “inactive”.

In the case of `CCn1c2ccccc2c2nnc(SCC(=O)O)nc21`, the Potency result was “inactive”.

Regarding `Cc1[nH]c2ccccc2c1C(=O)C(=O)N(C)c1ccccc1`, the Potency entry was “inactive”.

Take `COC(=O)c1ccc(-c2noc(CN(Cc3ccccn3)CC3CCCO3)n2)cc1` (configuration not stated): the Potency entry was “inactive”.

On to `COC(=O)c1ccc(-c2nc3cc(NC(C)=O)ccc3o2)cc1`, for which the Potency entry was “inactive”.

Consider `COc1ccc(N(CC(=O)N/N=C/c2cccs2)S(=O)(=O)c2ccc(OC)c(OC)c2)cc1`, for which the Potency result is “inactive”.

On to `COc1cccc(CNn2cn[nH]c2=S)c1OCc1ccccc1`, for which the Potency result is “inactive”.

Consider `Nc1ncc(S(=O)(=O)Nc2ccc(OC(F)(F)F)cc2)cn1`, for which the Potency entry was “inactive”.

As to `CCCn1nc(C(=O)NNC(=O)CSCC(=O)Nc2cc(C)on2)c2ccccc2c1=O`, the Potency is 11.2 µM (active).

Consider `CN1CCN(/[N+]([O-])=N/Oc2ccc([N+](=O)[O-])cc2[N+](=O)[O-])CC1`, for which the Potency result is “inactive”.

`COc1ccc(Cn2c(=O)sc3ccccc32)cc1OC`: the Potency entry is “inactive”.

Turning to `CCN(CC)c1nc(C#N)nc(OC)n1`, the Potency entry was “inactive”.

As for `OCC(O)C(O)C(O)C(O)C=Nc1ccc(/C=C/c2ccnc3ccccc23)cc1` (configuration not stated), the Potency result was “inactive”.

As to `Oc1ccccc1-c1nc(/C=C/c2ccc(F)cc2)no1`, the Potency result is “inactive”.

On to `O=C1/C(=C\c2ccc([N+](=O)[O-])cc2)CS(=O)(=O)C/C1=C/c1ccc([N+](=O)[O-])cc1`, for which the Potency is 14.1 µM (active).

Take `CCCCNC(=O)C1CCCN(c2nnc(C)c3c(C)n(-c4ccc(Cl)cc4)nc23)C1` (configuration not stated): the Potency result is “inactive”.

`Nc1c(C(=O)O)cnn1-c1ccccc1`: the Potency was 11.2 µM (active).

`Cc1ccc2oc(C(=O)Nc3ccc(S(=O)(=O)N4CCCCCC4)cc3)cc(=O)c2c1`: the Potency result was “inactive”.

As for `COc1ccc(N2CCN(CCNC(=O)c3nnc(Cc4c(F)cccc4Cl)o3)CC2)cc1`, the Potency entry is “inactive”.

As to `Cc1ccc(C)c(N2CCN(c3ccc4cc(S(=O)(=O)N5CCC(C)CC5)ccc4n3)CC2)c1`, the Potency result was “inactive”.

Turning to `CCN(CC)S(=O)(=O)c1ccc(C)c(NC(=O)COc2ccc(Br)cc2Cl)c1`, the Potency result was “inactive”.

As to `Brc1cccc[n+]1Cc1cccc(C[n+]2ccccc2Br)c1`, the Potency entry is “inactive”.

Regarding `Oc1c(C(c2ccc(F)cc2)N2CCN(Cc3ccccc3)CC2)sc2nc(-c3ccco3)nn12` (configuration not stated), the Potency entry is “inactive”.

For the compound `O=C(CSc1nc(Nc2ccc(F)c(F)c2)c2ccccc2n1)c1ccc(Cl)cc1`, the Potency result was “inactive”.

As for `CC(C)(C)c1cc(C(=O)NN)n(Cc2ccc(Cl)cc2Cl)n1`, the Potency is 12.6 µM (active).

As for `Cc1cccc(NC(=O)c2nc(S(=O)(=O)Cc3ccccc3)ncc2Cl)c1`, the Potency is 11.2 µM (active).

Regarding `O=C(C[C@H]1C/C=C\C[C@@H](NC(=O)OCC2c3ccccc3-c3ccccc32)C(=O)O[C@@H](c2ccccc2)CNC1=O)N[C@H](CO)Cc1ccccc1`, the Potency was 12.6 µM (active).

As to `CN(C)c1ccc(/C=c2\[nH]c(=O)/c(=C/c3ccc(N(C)C)cc3)[nH]c2=O)cc1`, the Potency result was “inactive”.

Turning to `O=C(Nc1ccc2c(c1)OCO2)c1cc(-c2cccc(Cl)c2)on1`, the Potency result was “inactive”.

Regarding `O=C(NC1CCCCC1)C1CCC(CNS(=O)(=O)c2ccccc2)CC1` (configuration not stated), the Potency result is “inactive”.

Take `NC(c1csc(NC(=O)Nc2cccc(C(F)(F)F)c2)n1)C1CCCCC1` (configuration not stated): the Potency is 8.91 µM (active).

Turning to `O=C(c1ccco1)n1nc(-c2ccc(Cl)cc2)nc1NCc1ccccc1`, the Potency entry is “inactive”.

On to `COc1ccc(CCNC(=O)c2ccc(-n3c(C)cc4c3CCCC4)cc2)cc1OC`, for which the Potency entry is “inactive”.

For the compound `CCCn1c(=N)n(CC(O)COc2ccccc2OC)c2ccccc21` (configuration not stated), the Potency result was “inactive”.

On to `COc1ccccc1-c1ccnc2[nH]n(-c3ccccc3)c(=O)c12`, for which the Potency result was “inactive”.

For `Cc1ccc(CNC(=O)C2(C(F)(F)F)C/C(=C\CCO)CCCO2)o1` (configuration not stated), the Potency entry was “inactive”.

Consider `COCCn1c(SCC(=O)c2cc(C)ccc2C)nc2cc(C(=O)NC3CCCC3)ccc2c1=O`, for which the Potency entry was “inactive”.

Regarding `Fc1ccc(CSc2nc(NCc3ccccc3)c3ccccc3n2)cc1`, the Potency entry was “inactive”.

Turning to `Cc1ccc(NS(=O)(=O)c2ccc(F)cc2)nc1`, the Potency entry is “inactive”.

In the case of `O=C(CCS(=O)(=O)c1ccccc1)N(Cc1cccnc1)c1nc2c(F)cccc2s1`, the Potency is 7.94 µM (active).

For `COc1cc(OC)c2c(C)cc(=O)oc2c1C(CCN1CCCCC1)c1ccc(N(C)C)cc1` (configuration not stated), the Potency entry was “inactive”.
